# Source: PubChem (National Center for Advancing Translational Sciences (NCATS))
# In the library only some 9.8% were active in any assay of this set; here they are far more common.
# KDM4E inh: JMJD2E (human) inhibition; JMJD2E catalytic domain, FDH-coupled NADH fluorescence (FDH is formaldehyde dehydrogenase); Potency, µM (doses to about 57.1 µM), without a hit: at the top dose activity change, negative = inhibition, most hits filed as inhibitors; actives 1.6% (n = 230,000); AID 2147;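 also: potency is read from the fitted curve at half-maximal effect; 0% = wells with enzyme and -100% = buffer wells without enzyme; nearly all actives have a fitted effect of over 50% in size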
# HTT cytoprotect: Huntington cell model cytoprotection by ATP luminescence. PC12 HTT-Q103 induced, cytoprotection, ATP luminescence, 40 h. actives 0.14% (n = 230,000). Potency, µM (titrated, usually from 56.4 µM), without a hit: cytoprotection (ATP increase), usual class: activators; active = well fitted curve in the direction sought with a large enough effect; inconclusive = small, poorly fitted or top-dose-only effect, or another doubt; inactive = no such curve, though single readings can be large; an effect the other way counts as inactive or inconclusive; also: potency is read from the fitted curve at half-maximal effect; % of control where 0% means no effect; nearly all actives have a fitted effect of over 45% in size
#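 Rat PC12, Q103 Htt exon1-GFP fusion, ecdysone promoter; tebufenozide inducer 100 nM final; compound titration; qHTS, 1500 cells/well; ATPlite luminescent read.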
# HTT aggregate: inhibitors of mutant huntingtin aggregate formation in PC12 cells | PC12 HttQ103-GFP aggregates, Acumen cytometry, 40 h | Potency, µM (titrated, usually from 46.1 µM), for inactives: at the highest dose activity change, negative = inhibition, actives largely listed as inhibitors | actives 1.1% (n = 220,000) | AID 1688; active = well fitted curve in the direction sought with a large enough effect; inconclusive = small, poorly fitted or top-dose-only effect, or another doubt; inactive = no such curve, though single readings can be large; an effect the other way counts as inactive or inconclusive; also: potency is read from the fitted curve at half-maximal effect; % is scaled to controls: 0 for no effect and ±100 for the full control effect; nearly all actives have a fitted effect of over 60% in size
#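 PC12 cells stably carrying ecdysone-inducible HTT exon 1 Q103–GFP were induced with tebufenozide (100 nM final) and treated with library compounds in titration. GFP aggregates in lysates were counted by laser scanning cytometry.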
# HPGD block: blocks human HPGD enzyme activity | P15428 | purified HPGD, NADH fluorescence kinetic, PGE2 substrate | actives 4.3% (n = 150,000) | AID 894 | Potency, µM, without a hit: at the highest dose activity change, negative = inhibition, most hits filed as inhibitors; also: potency is read from the fitted curve at half-maximal effect; % is scaled to controls: 0 for no effect and ±100 for the full control effect
#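 20 nM HPGD preincubated 15 min at room temperature with compound in 50 mM Tris-HCl pH 8, 0.01% Tween 20. Started with 1 mM NAD+ and 30 uM prostaglandin E2; NADH fluorescence (360/450 nm) read 5 times over 30-s intervals, last minus first.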
# CBFb-RUNX1 inh: blocks binding between human CBF-beta and RUNX1; Potency, µM (series often up to 59.8 µM), for inactives: top-dose activity, negative = inhibition, most hits filed as inhibitors; 230,000 tested, under 10 active; AlphaScreen CBFb-His/RUNX1-biotin binding, biochemical; active = well fitted curve in the direction sought with a large enough effect; inconclusive = small, poorly fitted or top-dose-only effect, or another doubt; inactive = no such curve, though single readings can be large; an effect the other way counts as inactive or inconclusive; also: % of control where 0% means no effect
#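 Proteins preincubated together for 20 min at RT before compound addition; 15 min later, nickel and streptavidin beads were added and left 90 min prior to AlphaScreen measurement.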
# ALDH1A1 block: inhibitors of human aldehyde dehydrogenase 1A1; P00352; Purified ALDH1A1, NADH fluorescence, propionaldehyde substrate; Potency, µM (titrated, usually from 75.3 µM), inactives show at the top dose activity, negative = inhibition, most hits filed as inhibitors; actives 7.3% (n = 220,000); AID 1030;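 also: potency is read from the fitted curve at half-maximal effect; plate controls were no enzyme wells and a reference inhibitor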
# Target sequence (P00352 whole entry, looked up): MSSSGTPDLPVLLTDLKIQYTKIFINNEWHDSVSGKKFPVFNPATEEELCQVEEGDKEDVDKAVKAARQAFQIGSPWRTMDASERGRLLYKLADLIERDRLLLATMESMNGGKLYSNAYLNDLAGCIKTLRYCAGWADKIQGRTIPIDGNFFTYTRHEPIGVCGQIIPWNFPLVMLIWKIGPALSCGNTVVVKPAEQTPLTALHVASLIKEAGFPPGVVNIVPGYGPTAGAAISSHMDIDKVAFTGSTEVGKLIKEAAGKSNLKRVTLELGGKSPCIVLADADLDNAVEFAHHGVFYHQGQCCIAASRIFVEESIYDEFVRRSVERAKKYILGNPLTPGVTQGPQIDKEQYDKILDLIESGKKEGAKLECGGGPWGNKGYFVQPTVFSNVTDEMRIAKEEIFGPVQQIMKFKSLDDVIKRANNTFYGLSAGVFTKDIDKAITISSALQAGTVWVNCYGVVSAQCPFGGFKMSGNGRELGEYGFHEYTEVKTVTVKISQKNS
# * = called active by the depositor; ? = inconclusive; nt = no result shown; ! = not confirmed by another sample; [ ] = dose if it differs, or a comment. Unless noted, calls follow the shape of the dose curve; as a rule, active = well fitted inhibition curve with a large enough effect (not every such curve was filed as active); inconclusive = small, poorly fitted or top-dose-only effect, or another doubt; inactive = no such curve, though single readings can be large or run the other way.
SMILES,KDM4E inh,HTT cytoprotect,HTT aggregate,HPGD block,CBFb-RUNX1 inh,ALDH1A1 block
CCN1CCN(Cc2nc3c(c(=O)n(C)c(=O)n3C)n2CCCc2ccccc2)CC1,-18%,-11%,1%,-14%,5%,13µM*
O=C(NC(C(=O)c1ccccc1)N1CCCCCC1)c1ccco1 (stereo unspecified),-7%,-1%[10 µM],8%,-5%,3%,14µM*
CCC(=O)Nc1sc2c(c1C(N)=O)CCC2,?,14%[10 µM],-28%,-14%,3%,-17%
Cc1cccn2c(=O)c(/C=N/O)c(N3CCOCC3)nc12,8%,-29%,-9%,nt,7%,5%
O=C1/C(=C\c2cccs2)CCC/C1=C/c1cccs1,nt,-94%,9%,nt,nt,nt
NC(=O)c1c(N)sc2c1CCCCC2,?,-9%[10 µM],-19%,?,1%,14µM*
CC(=O)c1cccc(NC(=S)NC(=O)Cc2ccccc2)c1,-7%,-43%,3%,nt,-3%,?
COc1ccc(N2CCN(CC(O)COC(C)(C)C)CC2)cc1 (stereo unspecified),25µM*,-17%[10 µM],12%,nt,6%,?
O=c1c(OC2OC(CO)C(O)C(O)C2OC2OC(CO)C(O)C(O)C2O)c(-c2ccc(O)cc2)oc2cc(O)cc(O)c12 (stereo unspecified),28µM*,13%[10 µM],12%[9.22 µM],nt,-22%,nt
CCOc1cc(C2NC(=O)NC(c3ccccc3)=C2C(C)=O)ccc1OC(C)=O (stereo unspecified),6%,11%[10 µM],12%[9.22 µM],nt,-3%,-4%
CCN1C(=O)/C(=c2\sc3nc(=O)c(Cc4ccccc4)nn3c2=O)c2ccccc21,-10%,-12%[10 µM],-11%[9.22 µM],nt,-28%,nt
CN(C)c1ccc(C=Nc2ccc(N(C)C)cc2)cc1,20µM*,-4%[10 µM],-22%,-27%,-30%,2.2µM*
CCS(=O)(=O)n1nc(-c2ccc(Cl)cc2)nc1SC,?,-11%,0%,13µM*,6%,?
CN(C)C1C(=O)C(C(N)=O)=C(O)[C@@]2(O)C(=O)C3=C(O)c4c(O)ccc(Cl)c4C(O)[C@H]3C[C@@H]12 (stereo partly specified),?,-7%,nt,-15%,3%,-6%
O=C(Nc1ccc(Cc2ccncc2)cc1)c1cc([N+](=O)[O-])ccc1N1CCOCC1,1%,-38%,3%,nt,-25%,-3%
O=C(OCc1cc2ccccc2[nH]c1=O)C1CCCCC1,-12%,16%,-13%,nt,5%,20µM*
O=C(c1cc([N+](=O)[O-])ccc1Cl)N1CCN(c2ccccc2)CC1,-2%,?,-9%,-12%,-1%,?
Cc1ccc(C(=O)NC=C(Cl)Cl)cc1,-2%,3%,-13%,28µM*,?,-4%
O=C(O)c1cc2nc(-c3ccc(F)cc3)cc(C(F)(F)F)n2n1,?,-9%,24%,-29%,7%,?
CC1=C(C(=O)Nc2ccc(Cl)cc2)C(c2cccs2)n2nnnc2N1 (stereo unspecified),-7%,-10%,-10%,-10%,5%,5µM*
CCSc1nnc(-c2ccncc2)o1,-6%,-12%,-6%,-3%,2%,-12%
O=C(c1ccccc1)c1ccc(OCC(=O)N2CCOCC2)cc1,-8%,0%[10 µM],13%,nt,-1%,?
CCOC(=O)/C=C1\NC(C)(C)Cc2cc(OC)c(OC)cc21,?,-16%,-4%,-5%,5%,-4%
COc1cc2c(cc1O)CC[C@@H]1[C@@H]2CC[C@@]2(C)[C@H](O)CC[C@H]12,nt,-42%[1.9 µM],nt,nt,nt,nt
Cc1ccc(S(=O)(=O)N(C)C)cc1NC(=O)C(C)Sc1ccccc1 (stereo unspecified),-9%,nt,11%,nt,3%,?
SMILES,KDM4E inh,HTT cytoprotect,HTT aggregate,HPGD block,CBFb-RUNX1 inh,ALDH1A1 block
CCc1ccc(N/C(SC)=C(/C#N)C(N)=O)cc1,7%,13%,nt,-14%,5%,6%
O=c1[nH]n(-c2ccc(F)cc2)c2ncccc12,1%,7%,-4%,18µM*,-1%,7%
CCOC(=O)c1c(N)sc2c1CCC1C(=O)N(C3CCCCC3)C(=O)C21 (stereo unspecified),-6%,-1%[10 µM],-14%,?,10%,13µM*
Cn1c(=O)[nH]c(=O)c2c1nc(N1CCCCC1)n2CCCSc1nc2ccccc2s1,-2%,15%[10 µM],15%,16µM*,1%,?
Cc1ccc(C2(O)CN(c3ccccc3C)C3=[N+]2CCS3)cc1 (stereo unspecified),-7%,20%[10 µM],-20%,-1%,7%,20µM*
Cc1cc(C(=O)NNC(=S)Nc2ccccc2)nn1C,8.9µM*,23%[10 µM],30%[9.22 µM],nt,?,1%
NS(=O)(=O)c1ccc(NC(=S)NCc2ccco2)cc1,-7%,-2%[10 µM],-12%[9.22 µM],nt,-2%,6.3µM*
COc1ccccc1N/N=C/c1ccc2c(c1)OCO2,?,22%[10 µM],?,16µM*,-21%,?
CCCCCc1ccc(OCCC[n+]2ccccc2)c(CCCCC)c1,11%,-96%[10 µM],3.2µM*,nt,-8%,nt
CN(C)C(CNC(=O)/C=C/c1cccc(Cl)c1)c1ccccc1 (stereo unspecified),-5%,-21%,8%,nt,-1%,-5%
O=C1SC(SCc2ccccc2)=N/C1=C\c1ccco1,-10%,14%[0.074 µM],?,-6%,?,-8%
Cc1cc(Oc2ncccc2[N+](=O)[O-])c2cc(Cl)ccc2n1,0%,2%[10 µM],2%[9.22 µM],nt,-8%,nt
CC1=C(C#N)C(=O)NC(=O)/C1=C\c1ccc(-c2ccc(C)cc2[N+](=O)[O-])o1,?,-16%,4%,nt,-11%,13µM*
Cc1ccccc1NC(=O)CSc1ccncc1,-10%,-1%[10 µM],-3%[9.22 µM],nt,-1%,?
COc1ccc(/C=C/C(=O)Nc2cc(S(=O)(=O)N3CCOCC3)ccc2C)cc1OC,?,2%[10 µM],-1%,nt,-1%,?
Cc1ccc2[nH]c(=O)c(CN(Cc3cccs3)S(=O)(=O)c3ccc4c(c3)OCCO4)cc2c1,?,-10%[10 µM],-19%,-28%,-12%,25µM*
O=C(CSCc1ccc(Cl)cc1)NCCSCc1ccco1,-7%,-18%,2%,nt,-6%,11µM*
O=C(NN1C(=O)CSC1=S)C(=O)NN1C(=O)CSC1=S,8.9µM*,25%,-5%,nt,nt,?
O=C(OCCN1C(=O)c2ccccc2C1=O)C1CCN(S(=O)(=O)c2cccs2)CC1,2%,-18%[10 µM],11%,1%,9%,9%
O=C(CN1CCN(CC(=O)Nc2ccccc2Cl)CC1)Nc1ccc2c(c1)OCCO2,4%,-39%,0%,-8%,-4%,7.9µM*
